Test results published in PubChem BioAssay AID651871 (Sanford-Burnham Center for Chemical Genomics, 2012).
“And” between values parts separate entries of the source, which are not always exact repeats. Equal entries are not always repeated.

Tested on: HL-1
Experiment: cardiomyocyte survival under oxidative or metabolic stress – cell-based, panel, H9c2 and HL-1, ATP luminescence, set 2, SAR follow-up (AID 651871);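 note: cells exposed to stressor for 2 h before ATP readout; reference of the scale not given here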
Details: H9c2/HL-1 cardiomyocytes, 2-deoxyglucose stress, with 2-deoxyglucose, run 12, at 79 µM (top of the series)

Row | SMILES | activity (protection/inhibition)
1 | COc1ccc2nc(-c3cc(OC)c(OC)c(OC)c3)cc(C(=O)NCC(=O)Nc3ccc(C(C)=O)cc3)c2c1 | 62.5%
2 | CCOC(=O)c1cccc(NC(=O)CNC(=O)c2cc(-c3cc(OC)c(OC)c(OC)c3)nc3ccccc23)c1 | 63.3%
3 | COc1ccc2c(c1OC)C(=O)N1c3ccccc3C(=O)N(Cc3cccc(Cl)c3Cl)C21 (stereo not drawn) | 65.5% and -16.5%
